Bioassay records from PubChem.
ClpP mod: qHTS Assay for Activators of ClpP; Potency, µM (titrated, usually from 57.5 µM), without a hit: top-dose activity change, negative = active; ATP-dependent Clp protease proteolytic subunit (Bacillus subtilis (strain 168)), P80244; purified B. subtilis ClpP, FRET peptide cleavage, 20 min; AID 651965, 2013; hit rate 1.9% among 340,000; active = well fitted falling curve with a large enough effect; also: potency is read from the fitted curve at half-maximal effect; the source files actives as falling curves though it sought activators and does not explain the sign; nearly all actives have a fitted effect of over 65% in size
Target sequence (P80244 whole entry, looked up): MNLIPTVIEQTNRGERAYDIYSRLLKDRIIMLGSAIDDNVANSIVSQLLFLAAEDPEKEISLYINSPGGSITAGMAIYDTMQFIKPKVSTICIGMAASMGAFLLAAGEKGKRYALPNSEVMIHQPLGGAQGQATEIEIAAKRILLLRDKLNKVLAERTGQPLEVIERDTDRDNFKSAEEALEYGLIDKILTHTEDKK
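FRET quenching reversal measured ClpP activation: 10 microg/mL B. subtilis ClpP at pH 8 with the FRET-FV decapeptide, read at 430 nm after 320 nm excitation. The 20-min minus 0-min signal was scaled between DMSO/no-enzyme wells and ADEP (5.8 microM final).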
IL2 activator: IL-2 activation; IL-2 activation reporter assay, cell-based qHTS; stimulated with anti-CD3/CD4/CD28 beads; in transgenic mouse T cells; activation, % (series mostly up to about 46 µM); hit rate 0.065% among 360,000; AID 652025; in the data active = activation above about 50%; also: 0% is about no effect
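Screening format: compound pinned onto unstimulated transgenic mouse T cells, 60 min incubation, then anti-CD3/anti-CD4/anti-CD28 bead stimulation for 18 hours at 37 degrees C, followed by EGFP and DsRed detection.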
PKM2 act: increases activity of human pyruvate kinase M2. Potency, µM (top dose mostly 57.5 µM), for the others: at the highest dose activation, hits mostly activators. purified PKM2, Kinase-Glo ATP luminescence, activation; response scale: 0% is enzyme alone, no compound. hit rate 0.34% among 260,000. AID 1631. P14618; also: potency is read from the fitted curve at half-maximal effect; % is scaled to controls: 0 for no effect and ±100 for the full control effect; nearly all actives have a fitted effect of over 55% in size
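Purified hPK-M2 (>95%) run at intermediate activity with 0.1 mM ADP and 0.5 mM PEP in 50 mM imidazole pH 7.2, KCl, MgCl2; 1 h room temperature. ATP formed read by Kinase-Glo luminescence; normalized to uninhibited and no-enzyme controls.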
NPSR antag: antagonists of human neuropeptide S receptor cAMP signaling | Q6W5P4 | CHO-NPSR cells, cAMP TR-FRET, antagonist mode | Potency, µM (series often up to 38.3 µM), for inactives: at the highest dose activity change, negative = inhibition, usual class: inhibitors | hit rate 1% among 220,000 | AID 1461; also: potency is read from the fitted curve at half-maximal effect; % is scaled to controls: 0 for no effect and ±100 for the full control effect; nearly all actives have a fitted effect of over 50% in size
* = called active by the depositor; ? = inconclusive; . = not tested or not shown; [ ] = another dose, or the depositor's remark. Rows were chosen to be rich in hits. Some 2% of all compounds tested hit in one or more screens of this group. Unless noted, calls follow the shape of the dose curve; as a rule, active = well fitted curve in the direction sought with a large enough effect; inconclusive = small, poorly fitted or top-dose-only effect, or another doubt; inactive = no such curve, though single readings can be large; an effect the other way counts as inactive or inconclusive.

SMILES	ClpP mod	IL2 activator	PKM2 act	NPSR antag
CC(C)C12NC(=O)NC(=O)N1CCS2 (stereo not drawn)	-2.8%	-0.6	.	.
CCc1c(C)nc2cc(-c3ccc(OC)c(OC)c3)nn2c1NCC1CC1	?	-6.4	-0.3%	12.6µM*
CC(C)c1ccccc1Oc1c(C(F)(F)F)oc2c(CN3CCN(C)CC3)c(O)ccc2c1=O	-5.6%	.	.	.
O=C(Nc1ccc([N+](=O)[O-])cc1)Nc1ccc(OC(F)F)c(Cl)c1	-0.7%	-3.0	1.1%	10µM*
Cc1ccccc1OCc1nc(-c2ccc(NC(=O)c3cccs3)cc2)no1	-16.7%	-0.1	5.9%	-9.6%
O=C(CCCc1cccs1)N1CCN(S(=O)(=O)c2ccccc2Br)CC1	-1.4%	-1.6	11.2µM*	-20.6%[46.1 µM]
O=C(CSCc1ccccc1Cl)Nc1ccc2c(c1)OCCO2	0.1%	0.1	-6.2%	-9.7%[46.1 µM]
Cc1ccc(CNC(=O)Nc2cccs2)cc1	-1.1%	-0.3	25.1µM*	-9.3%[46.1 µM]
Cc1ccc(NC(=O)/C(C#N)=C/c2ccc(Sc3nc(C)cc(C)n3)o2)cc1	1.0%	9.8	14.4%	-13.3%[46.1 µM]
Cc1oc(-c2cccc(Cl)c2)nc1CSCC(=O)NCc1ccccc1Cl	-16.7%	.	.	.
Cc1ccc(CNC(=O)CCOc2ccc(C(C)(C)C)cc2)cc1	-5.9%	-2.5	0.0%	-4.3%[46.1 µM]
Cc1ccc(S(=O)(=O)N2CCN(c3cnn(-c4ccccc4)c(=O)c3Cl)CC2)cc1	1.0%	-3.4	1.5%	-50.1%
Cc1ccc(C)c(Oc2cc(NC(=O)CCCn3nc(C)c([N+](=O)[O-])c3C)cc([N+](=O)[O-])c2)c1	-0.7%	0.4	-1.8%	?
COc1ccc(-c2cc(-c3ccccc3)nc(SCC(=O)Nc3ncc(C)s3)c2C#N)cc1	?	-2.5	-1.9%	-21.3%
COc1cc(/C=C/C(=O)Nc2nnc(C(C)(C)C)s2)cc(OC)c1OC	31.6µM*	-0.9	-0.8%	-7.8%
COc1ccccc1-c1nnc(NC(=O)c2ccccc2F)o1	-1.2%	-2.6	1.8%	-7.4%[46.1 µM]
CN1C=C/C(=C\c2cc[n+](C)c3ccccc23)c2ccccc21	-1.8%	-0.9	-4.8%	12.6µM*
COCCCNC(=O)c1oc2c(c1C)-c1nn(Cc3ccc(Cl)cc3)cc1CC2	31.6µM*	.	.	.
COc1ccc2cc3cc(C(=O)N4CCN(Cc5ccc6c(c5)OCO6)CC4)oc3nc2c1	31.6µM*	-2.4	3.2%	-21.6%[46.1 µM]
Cc1ccc2oc(C(=O)Nc3nnc(C)s3)c(C)c2c1	-0.5%	-1.5	5.9%	17.8%[46.1 µM]
CCOC(=O)c1c(-c2ccccc2)oc2ccc(O)cc12	-14.0%	-0.9	-1.3%	.
C=CCn1c(=N)n(CC(=O)OCC)c2ccccc21	25.1µM*	-2.0	-5.3%	8.0%[46.1 µM]
COc1ccccc1C(=O)N1CCN(S(=O)(=O)Cc2ccccc2)CC1	-3.3%	0.7	-2.1%	4.0%[46.1 µM]
Cc1cc(=O)oc2cc(OCC(=O)N3CCOCC3)ccc12	15.8µM*	-2.3	4.2%	10.8%[46.1 µM]
Cc1cc(F)ccc1S(=O)(=O)Nc1ccccc1C(=O)Nc1ncn[nH]1	31.6µM*	0.0	5.5%	-21.1%[46.1 µM]
SMILES	ClpP mod	IL2 activator	PKM2 act	NPSR antag
O=C(Nc1nc(-c2ccccc2)c(C(=O)c2ccccc2)s1)c1ccc(S(=O)(=O)N2CCCC2)cc1	0.9%	-2.0	-1.6%	6.31µM*
COc1ccccc1NS(=O)(=O)c1cc(NC(=O)c2ccncc2)ccc1N1CCOCC1	25.1µM*	-1.4	-17.1%	-3.1%
Oc1c(Br)cc(C=Nc2ccc3nc(-c4ccccc4)[nH]c3c2)c(O)c1Br	.	1.8	-17.3%	10µM*
COc1ccc(N2C(=O)NC3CC2(C)Oc2ccccc23)cc1 (stereo not drawn)	.	2.6	3.2%	17.2%
COc1ccc(OC)c(NC(=O)CNC(=O)c2cccs2)c1	1.1%	-1.6	4.0%	-9.8%[46.1 µM]
CC1CN(C(=O)c2ccn(C)n2)CC(C)O1 (stereo not drawn)	-1.5%	0.7	-8.4%	3.1%
COc1ccc(C(=O)CN2C(=O)NC3(CCCc4ccccc43)C2=O)c(OC)c1 (stereo not drawn)	-2.7%	-2.9	-0.3%	.
CCc1nc2ccccc2n1Cc1cc(=O)n2cc(C)ccc2n1	?	-1.7	15.8µM*	1.0%[46.1 µM]
Cc1ccc(NC(=O)C(C)c2ccc(-c3ccccc3)c(F)c2)cc1 (stereo not drawn)	35.5µM*	0.0	-4.6%	-23.5%[46.1 µM]
